# Reference: article PMC5540273 (PLoS ONE, 2017)
# System: MAP3K3
# Conditions: concentration: 1 μM, replicates: in singlicate; n = 1
# 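Further: KINOMEscan kinase panel screen.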
row,Compound,%Inh
1,COc1ccc(-c2coc3ccc(-c4nnc(SCc5ccc(OC)c(C(F)(F)F)c5)o4)cc23)cc1,0%
2,CC(C)c1nc(-c2cccc(NS(=O)(=O)c3c(F)cccc3F)c2F)c(-c2ccnc(Nc3ccc(N4CCOCC4)nc3)n2)s1 [GSK2008607],80%
3,Cn1cc(-c2ccc3c(c2)CCN3C(=O)Cc2cccc(F)c2)c2c(N)ncnc21 [GSK2603358],50%
4,COc1cc2c(cc1OCCN1CCNCC1)ncc1c3ccc(C#N)cc3[nH]c21,14%
5,Cc1ccc(S(=O)(=O)Nc2ccc(Nc3nccc(Nc4cccc5[nH]ncc45)n3)cc2)cc1 [GSK581271],0%
6,Cc1ccc(C)c(NC(=O)NC2CCN(c3ccnc(Nc4ccc(F)cc4)n3)C2)c1 (centres unmarked) [GSK1379720],0%
7,CN1CCN(Cc2cccc(-c3ccc4c(Nc5ccc(Oc6ccccc6)cc5)ccnc4c3)c2)CC1 [GW578342],0%
8,COc1cc(Nc2nccc(-c3c(-c4cccc(NC(=O)c5c(F)cccc5F)c4)nn4ccccc34)n2)cc(OC)c1OC [GSK323521],20%
9,Cc1cccc(Nc2nc(N[C@H]3CCNC3)ncc2C(N)=O)c1.Cl [GSK2197149],60%
10,Nc1n[nH]c2cnc(-c3ccccc3)cc12 [SB-642124],0%
11,Cc1occc1-c1ncc(OC[C@@H](N)Cc2c[nH]c3ccccc23)cc1-c1ccc2[nH]nc(C)c2c1.O=C(O)C(F)(F)F [GSK682037],98.6%
12,CSc1cccc2c(-c3ccncn3)c(-c3ccc(F)cc3)nn12 [GW514786],0%
13,C[C@@H]1CC[C@@H](C(=O)Nc2ccccc2)CN1c1cc(-c2ccc3c(N)n[nH]c3c2)nc(N)n1 [GSK2286062],0%
14,CN(C)Cc1ccc(-c2ccc3c(Nc4ccc(Oc5ccccn5)cc4)ccnc3c2)o1 [GW567148],0%
15,COc1cc(Nc2ncc3c(C)nc(-c4cc5ccccc5[nH]4)n3n2)cc(OC)c1OC [GW869516],14%
16,Cn1cc(-c2[nH]c3cc(NC(=O)[C@H](N)C4CCCCC4)cc4c3c2C=NNC4=O)cn1,94.8%
17,FC(F)(F)c1ccc(/C=C/c2cncnc2Nc2ccc3[nH]c(Cc4ccccc4)nc3c2)cc1 [GW709199],1%
18,CCCCc1nn2ncccc2c1-c1ccnc(Nc2ccc(N3CCN(C)CC3)cc2)n1 [GW684941],49%
19,COCCOCCOc1cc2ncc3c4ccc(C#N)cc4[nH]c3c2cc1OC,4%
20,COc1cccc(-c2ccc3c(NC(=O)C4CC4)n[nH]c3n2)c1 [SB-710903],0%
21,COc1cc(Nc2nccc(N3CCC(NC(=O)c4cc5ccccc5s4)C3)n2)cc(OC)c1OC (centres unmarked) [GSK1379760],11%
22,COC(=O)Nc1nc2cc(Oc3ccc(NC(=O)Nc4cc(C(F)(F)F)ccc4F)cn3)ccc2[nH]1.Cl.Cl [GW681170],0%
23,COc1cc(Nc2nccc(N3CCC(NC(=O)Nc4cccc(C(C)=O)c4)C3)n2)cc(OC)c1OC (centres unmarked) [GSK1379753],0%
24,c1ccc(-c2cnc3nccnn23)cc1 [AH20685],0%
25,CN1CCN(CCCNc2nccc(-c3c(-c4ccc(F)cc4)nn4cc(C(F)(F)F)ccc34)n2)CC1 [GW621581],0%

# System: MAP3K4
# Conditions: concentration: 1 μM, replicates: in singlicate; n = 1
row,Compound,%Inh
1,COc1ccc(Nc2nccc(NCCNC(=O)c3cc4ccccc4s3)n2)cc1 [GSK1379896],24%
2,Clc1ccc(-c2nn3ncccc3c2-c2ccnc(Nc3ccc4c(c3)OCCO4)n2)cc1 [GW829116],0%
3,O=C(Nc1cccc(-c2nn3ncccc3c2-c2ccnc(Nc3ccccc3)n2)c1)c1c(F)cccc1F [GSK198271],35%
4,Nc1ncc(-c2ccc3nccc(-c4ccncc4)c3c2)cc1S(=O)(=O)N1CCOCC1 [GSK1627798],9%
5,Cl.c1ccc(-c2ccc3c(Nc4ccc5[nH]ccc5c4)ccnc3c2)nc1 [GW440138],9%
6,COc1cccc(C2=C(Nc3ccc(Cl)c(C(=O)O)c3)C(=O)NC2=O)c1 [SB-390769],29%
7,O=C(Nc1n[nH]c2cc(-c3ccoc3)ccc12)C1CC1 [SB-738481],17%
8,CCS(=O)(=O)c1ccc(OC)c(Nc2nccc(-c3c(-c4cccc(NC(=O)c5c(F)cccc5F)c4)nn4ncccc34)n2)c1 [GSK326180],7%
9,CN(c1ccc(NC(=O)Nc2cc(C(F)(F)F)ccc2F)cc1)c1ccnc(Nc2ccc(S(N)(=O)=O)cc2)n1 [GW809893],72%
10,Oc1cc(Nc2ccnc3cc(I)ccc23)ccc1F [GW552771],0%
11,CC(=O)N1CCN(c2ccc(Nc3nccc(-c4sc(C(C)C)nc4-c4cccc(NS(=O)(=O)c5cccc(Cl)c5)c4)n3)cn2)CC1 [GSK1660437],0%
12,Cn1cc(-c2ccc3c(c2)CCN3C(=O)Cc2cccc(Cl)c2)c2c(N)ncnc21 [GSK2606590],52%
13,COc1ccc(-c2coc3ccc(-c4nnc(SCc5ccc(OC)c(C(F)(F)F)c5)o4)cc23)cc1,0%
14,CC(C)c1nc(-c2cccc(NS(=O)(=O)c3c(F)cccc3F)c2F)c(-c2ccnc(Nc3ccc(N4CCOCC4)nc3)n2)s1 [GSK2008607],91.7%
15,Cn1cc(-c2ccc3c(c2)CCN3C(=O)Cc2cccc(F)c2)c2c(N)ncnc21 [GSK2603358],66%
16,COc1cc2c(cc1OCCN1CCNCC1)ncc1c3ccc(C#N)cc3[nH]c21,7%
17,Cc1ccc(S(=O)(=O)Nc2ccc(Nc3nccc(Nc4cccc5[nH]ncc45)n3)cc2)cc1 [GSK581271],7%
18,Cc1ccc(C)c(NC(=O)NC2CCN(c3ccnc(Nc4ccc(F)cc4)n3)C2)c1 (centres unmarked) [GSK1379720],18%
19,CN1CCN(Cc2cccc(-c3ccc4c(Nc5ccc(Oc6ccccc6)cc5)ccnc4c3)c2)CC1 [GW578342],15%

row,Compound,%Inh
1,COc1cc(Nc2nccc(-c3c(-c4cccc(NC(=O)c5c(F)cccc5F)c4)nn4ccccc34)n2)cc(OC)c1OC [GSK323521],65%
2,Cc1cccc(Nc2nc(N[C@H]3CCNC3)ncc2C(N)=O)c1.Cl [GSK2197149],45%
3,Nc1n[nH]c2cnc(-c3ccccc3)cc12 [SB-642124],23%
4,Cc1occc1-c1ncc(OC[C@@H](N)Cc2c[nH]c3ccccc23)cc1-c1ccc2[nH]nc(C)c2c1.O=C(O)C(F)(F)F [GSK682037],22%
5,CSc1cccc2c(-c3ccncn3)c(-c3ccc(F)cc3)nn12 [GW514786],0%
6,C[C@@H]1CC[C@@H](C(=O)Nc2ccccc2)CN1c1cc(-c2ccc3c(N)n[nH]c3c2)nc(N)n1 [GSK2286062],4%
7,CN(C)Cc1ccc(-c2ccc3c(Nc4ccc(Oc5ccccn5)cc4)ccnc3c2)o1 [GW567148],0%
8,COc1cc(Nc2ncc3c(C)nc(-c4cc5ccccc5[nH]4)n3n2)cc(OC)c1OC [GW869516],52%
9,Cn1cc(-c2[nH]c3cc(NC(=O)[C@H](N)C4CCCCC4)cc4c3c2C=NNC4=O)cn1,9%
10,FC(F)(F)c1ccc(/C=C/c2cncnc2Nc2ccc3[nH]c(Cc4ccccc4)nc3c2)cc1 [GW709199],15%
11,CCCCc1nn2ncccc2c1-c1ccnc(Nc2ccc(N3CCN(C)CC3)cc2)n1 [GW684941],40%
12,COCCOCCOc1cc2ncc3c4ccc(C#N)cc4[nH]c3c2cc1OC,17%
13,COc1cccc(-c2ccc3c(NC(=O)C4CC4)n[nH]c3n2)c1 [SB-710903],32%
14,COc1cc(Nc2nccc(N3CCC(NC(=O)c4cc5ccccc5s4)C3)n2)cc(OC)c1OC (centres unmarked) [GSK1379760],16%
15,COC(=O)Nc1nc2cc(Oc3ccc(NC(=O)Nc4cc(C(F)(F)F)ccc4F)cn3)ccc2[nH]1.Cl.Cl [GW681170],9%
16,COc1cc(Nc2nccc(N3CCC(NC(=O)Nc4cccc(C(C)=O)c4)C3)n2)cc(OC)c1OC (centres unmarked) [GSK1379753],0%
17,c1ccc(-c2cnc3nccnn23)cc1 [AH20685],21%
18,CN1CCN(CCCNc2nccc(-c3c(-c4ccc(F)cc4)nn4cc(C(F)(F)F)ccc34)n2)CC1 [GW621581],0%
